Source: PubChem
Compounds with a hit are over-represented: about 5% of the library has one in this group of screens.
HCMV antiviral – qHTS Assay for inhibitors of the human cytomegalovirus (HCMV). HFF cells, HCMV-luciferase reporter, 72 h; stronger effect = lower value. activity change, negative = inhibition, % at 57.5 µM. 410,000 tested, 4.5% active. AID 1259415, 2018; in the data active = activity change below about -60%; inconclusive = no clear call, values can overlap the other calls; inactive = above about -39%
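Inhibition of viral replication was scored as loss of reporter luminescence in HFFs infected with HCMV-luciferase (MOI 1 PFU/cell) for 72 h; compounds tested at 2 doses, normalized to buffer and Salinomycin controls.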
VACV mCherry inh – qHTS for Stage-Specific Inhibitors of Vaccinia Orthopoxvirus: mCherry Reporter Primary qHTS; Vaccinia virus mCherry reporter infection, fluorescence; Potency, µM (titrated, usually from 36.5 µM), without a hit: at the top dose activity change, negative = inhibition, most hits filed as inhibitors; 310,000 tested, 0.63% active; AID 720579, 2013; calls by dose curve; tested in A549 cells; note: potency is the fitted concentration of half-maximal effect; nearly all actives have a fitted effect of over 35% in size
Tb PYK inh – qHTS of Trypanosoma Brucei Inhibitors; TbPYK enzyme, Kinase-Glo Plus ATP luminescence, 45 min; 410,000 tested, 0.12% active; Potency, µM (titrated, usually from 76.8 µM), for inactives: top-dose activity, negative = inhibition, actives largely listed as inhibitors; note: potency is the fitted concentration of half-maximal effect; nearly all actives have a fitted effect of over 50% in size
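Assay buffer: 50 mM TEA pH 7.2, 100 mM KCl, 10 mM MgCl2, 0.05% BSA, 0.01% Tween-20. Pyruvate kinase from T. brucei plus substrate met compound, then ADP (130 uM final). Luminescence was read post 45 min RT.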
VACV Venus inh – qHTS for Stage-Specific Inhibitors of Vaccinia Orthopoxvirus: Venus Reporter Primary qHTS; 330,000 tested, 0.46% active; Vaccinia virus Venus reporter expression, fluorescence; Potency, µM (titrated, usually from 36.5 µM), for the others: at the highest dose activity change, negative = inhibition, hits mostly inhibitors; AID 720580, 2013; calls by dose curve; tested in A549 cells; note: potency is the fitted concentration of half-maximal effect; nearly all actives have a fitted effect of over 30% in size
LmPK inhibitor – qHTS Assay for Inhibitors of Leishmania Mexicana Pyruvate Kinase (LmPK); 290,000 tested, 0.37% active; purified LmPK, Kinase-Glo ATP luminescence, 1 h; Potency, µM (highest dose often 57.5 µM), without a hit: at the highest dose activity change, negative = inhibition, usual class: inhibitors; AID 1721, 2009; Q27686; note: potency is the fitted concentration of half-maximal effect
Target sequence (Q27686 whole entry, looked up): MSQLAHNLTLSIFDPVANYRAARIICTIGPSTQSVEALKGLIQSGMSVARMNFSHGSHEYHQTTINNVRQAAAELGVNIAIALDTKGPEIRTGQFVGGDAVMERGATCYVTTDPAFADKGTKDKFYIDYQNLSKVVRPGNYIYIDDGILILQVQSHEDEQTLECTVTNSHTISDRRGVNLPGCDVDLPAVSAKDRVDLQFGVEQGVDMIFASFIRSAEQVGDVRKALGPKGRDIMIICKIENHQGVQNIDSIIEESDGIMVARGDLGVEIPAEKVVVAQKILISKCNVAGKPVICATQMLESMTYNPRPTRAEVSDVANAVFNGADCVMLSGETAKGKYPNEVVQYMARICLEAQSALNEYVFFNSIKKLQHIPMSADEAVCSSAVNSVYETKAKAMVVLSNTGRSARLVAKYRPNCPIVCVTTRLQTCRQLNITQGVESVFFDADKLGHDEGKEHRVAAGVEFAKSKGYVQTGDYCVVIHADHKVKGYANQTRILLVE
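0.1 nM LmPK, 0.5 mM PEP, 0.1 mM ADP; 50 mM imidazole pH 7.2, 7 mM MgCl2, 50 mM KCl; 1 h RT. Kinase-Glo luminescence readout, normalized to no-enzyme (full inhibition) and uninhibited wells.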
* hit, by the source's call; i = inactive; ? = inconclusive; / = not tested or not shown; + = active, no number; [ ] = remark or other dose. Unless noted, calls come from the whole dose curve; as a rule, active = well fitted curve in the direction sought with a large enough effect; inconclusive = small, poorly fitted or top-dose-only effect, or another doubt; inactive = no such curve, though single readings can be large; an effect the other way counts as inactive or inconclusive. % is set by controls: 0 for no effect and ±100 for the full control effect.

SMILES	HCMV antiviral	VACV mCherry inh	Tb PYK inh	VACV Venus inh	LmPK inhibitor
COc1ccc(/C(N)=N/OC(=O)Cc2ccc(OC)c(OC)c2)cc1	-90*	-18%	-3%	-27%	6%
O=C(NCc1cccs1)Nc1cccc(Cl)c1	18	-6%	-22%	?	/
Cc1nn(-c2ccccc2)c(N)c1Sc1ccc([N+](=O)[O-])cc1	-28	i	-4%	-8%	6%
O=C(Nc1ccc(-c2nnc(-c3ccco3)o2)cc1)C(c1ccccc1)c1ccccc1	-29	/	0%	?	3%
CN(C)/C=C/c1onc(-c2c(F)cccc2Cl)c1C#N	-26	-6%	-5%	-15%	-6%
Cc1ccccc1-n1cc[nH]c1=S	9	-1%	-23%	-7%	-12%
COc1ccc(-n2ncc(S(=O)(=O)c3ccccc3)c2-c2ccc(Cl)cc2)cc1	?	/	19%	/	-4%
Cc1ccccc1NC(=S)NCCC(c1ccccc1)c1ccccc1	-7	-14%	4%	-19%	2%
C/C(=N\O)c1oc2ccc3c(C)cc(=O)oc3c2c1C	-63*	i	-1%	-3%	0%
COc1ccc(/C=C/C(=O)c2c(C)cc(C)[nH]c2=O)c2ccccc12	-100*	8.9µM*	-5%	?	-1%
O=C(c1ccc(CSc2ccc(Cl)cc2)cc1)N1CCCC1	-63*	/	-12%	/	-7%
C=CCN(c1ccccc1Cl)S(=O)(=O)c1cccc(C(=O)NCCc2ccc(OC)cc2)c1	-65*	?	-14%	?	0%
N=C1C=CC(=C(c2ccc(N)cc2)c2ccc(N)cc2)C=C1	-100*	?	?	?	/
Cc1cc(NC(=O)CSc2nc(=O)n3cc(Cl)ccc3n2)no1	-98*	-11%	2%	6%	/
COc1ccc(C(CNC(=O)COc2ccc(F)cc2Br)N2CCCC2)cc1 (stereo unspecified)	-61*	-7%	3%	-10%	-1%
COc1ccc(NS(=O)(=O)c2ccc(-c3coc(C)n3)cc2)cc1OC	-92*	/	0%	/	6%
COc1ccc(CCNc2ccc(S(=O)(=O)N3CCCC3)cc2[N+](=O)[O-])cc1	-62*	-24%	0%	-21%	5%
CC1(C)SC(=S)N(NC(=O)Nc2cccc3ccccc23)C1N(O)C(=O)Nc1ccccc1 (stereo unspecified)	-75*	?	-1%	?	3%
C=CCn1c(SCC(=O)Nc2sccc2C(N)=O)nc2sc(CC)cc2c1=O	-78*	/	-7%	10µM*	0%
CCCc1nc2oc3c(NCCCN(C)C)ncnc3c2c2c1CCCC2	-98*	i	-1%	-16%	5%
Cc1cccc(N(C(=O)c2csnn2)C(C(=O)NC2CCCCC2)c2ccccn2)c1C (stereo unspecified)	12	-18%	2%	-13%	-5%
COc1ccc(CC(=O)Oc2ccc(C(C)(C)C)cc2)cc1S(=O)(=O)N1CCOCC1	-10	-15%	2%	-8%	/
CCC(C)NC(=O)c1cnc2n(c1=O)CCS2 (stereo unspecified)	-23	-6%	-1%	-3%	2%
O=C1NC[C@H](CCCCN2CCN(CC3CCCCC3)C(=O)C2=O)N(CCC2CCCCC2)C1=O	11	-3%	1%	0%	/
COc1cc(C(Nc2ccccn2)c2ccc3ccc(C)nc3c2O)cc(OC)c1O (stereo unspecified)	/	13µM*	33%	?	13%
SMILES	HCMV antiviral	VACV mCherry inh	Tb PYK inh	VACV Venus inh	LmPK inhibitor
CC(C)(C)n1nc2c(c1NC(=O)c1cc([N+](=O)[O-])ccc1Cl)CS(=O)(=O)C2	+	/	-1%	/	2%
Cc1ccc(S(=O)(=O)N2CCCCC2)cc1NC(=O)c1ccc2c(c1)OCO2	?	-16%	-9%	-12%	-1%
COCCn1c(=S)[nH]c2cc(C(=O)N3CCN(Cc4ccc5c(c4)OCO5)CC3)ccc2c1=O	-99*	/	-20%	/	1%
CN(C)c1ccc(NC(=O)Nc2ccc3c(c2)c(=O)n(C)n3Cc2ccc(Cl)cc2)cc1	-88*	-30%	-6%	-18%	/
COC(=O)C1=C(C(=O)OC)[C@]2([C@H]3CCCCN[C@@H](Cc4ccccc4)C(=O)N3Cc3ccccc3)C=C[C@H]1O2	-70*	-20%	-9%	?	/
O=C(Nc1cccc(S(=O)(=O)N2CCCC2)c1)C1CCCN1C(=O)c1cccs1 (stereo unspecified)	-36	/	1%	/	5%
COc1ccc(C)cc1NC(=O)Nc1cc(C(=O)NCc2ccc(C)cc2)ccc1N1CCCC1	-2	-25%	-1%	-22%	/
Cc1ccc(Cl)cc1NC(=O)C1CCCN(S(=O)(=O)c2cccc3cccnc23)C1 (stereo unspecified)	-8	-17%	-3%	-24%	/
COc1ncc2nc(CCc3ccccc3)c(=O)n(Cc3ccc(F)cc3)c2n1	/	/	-3%	/	/
NC1=NC[C@H](CC2CCCCC2)N1CCc1cc(C(F)(F)F)cc(C(F)(F)F)c1	-100*	?	-1%	10µM*	4%
Cc1cccc(NC(=O)Cn2cc(C(=O)c3ccccc3)c3ccccc32)c1C	-67*	-18%	2%	-25%	/
COc1ccccc1C(c1nnnn1Cc1ccco1)N1CCN(c2cccc(C)c2C)CC1 (stereo unspecified)	-27	/	-1%	/	5%
C=C(C)COc1ccc(-c2[nH]ncc2-c2ccc(Br)cc2)c(O)c1	-94*	?	4%	?	2%
Cn1nc(C(C)(C)C)cc1C(=O)N1CCCCC1c1cc(C(=O)NCc2ccccc2)no1 (stereo unspecified)	-31	1%	-1%	-11%	/
CCN(CC)c1ccc(NS(=O)(=O)c2cc(-c3onc(C)c3C)ccc2OC)c(C)c1	-36	-15%	?	-13%	/
O=C(/C=C\c1ccccc1)Nc1ccc(NC(=O)c2ccco2)cc1	-101*	-11%	-28%	-17%	9%
COc1ccc(C[C@H](N)C(=O)N[C@H]2[C@@H](O)[C@H](n3cnc4c(N(C)C)ncnc43)O[C@@H]2CO)cc1	-98*	1.3µM*	-4%	1.6µM*	/
Nc1c(C(=O)Nc2ccc(Cl)c(C(F)(F)F)c2)sc2nc3c(cc12)N1CCC3CC1	-93*	?	1%	?	/
C[N+]1(CC(=O)c2ccc(Oc3ccccc3)cc2)CCOCC1	/	-15%	/	-7%	/
O=C(CSc1nc2ccc(Cl)cc2[nH]1)NC1CCCC1	21	/	-4%	/	-7%
COc1ccc(NC(=O)C2CCCN(c3nnc(C)c4c(C)n(-c5ccccc5)nc34)C2)cc1Cl (stereo unspecified)	-90*	?	-2%	?	/
CCC(=O)N1CCN(c2ccc(NC(=O)c3ccc4c(c3)OCCO4)cc2)CC1	37	-13%	2%	2%	2%
CC[n+]1c(/C=C/C=C/c2ccc(N(C)C)cc2)sc2ccccc21	-110*	?	?	?	16µM*
